# High-throughput results deposited in PubChem BioAssay by The Scripps Research Institute Molecular Screening Center.
# PPARg SRC-1 ag: agonists of human PPARgamma SRC-1 coactivator recruitment. PPARgamma-SRC-1 coactivator recruitment biochemical assay. AID 631. 0.41% of 200,000 active. P37231. activation, % at 8 µM; in the data active = activation above about 19%
# Target sequence (P37231 whole entry, looked up): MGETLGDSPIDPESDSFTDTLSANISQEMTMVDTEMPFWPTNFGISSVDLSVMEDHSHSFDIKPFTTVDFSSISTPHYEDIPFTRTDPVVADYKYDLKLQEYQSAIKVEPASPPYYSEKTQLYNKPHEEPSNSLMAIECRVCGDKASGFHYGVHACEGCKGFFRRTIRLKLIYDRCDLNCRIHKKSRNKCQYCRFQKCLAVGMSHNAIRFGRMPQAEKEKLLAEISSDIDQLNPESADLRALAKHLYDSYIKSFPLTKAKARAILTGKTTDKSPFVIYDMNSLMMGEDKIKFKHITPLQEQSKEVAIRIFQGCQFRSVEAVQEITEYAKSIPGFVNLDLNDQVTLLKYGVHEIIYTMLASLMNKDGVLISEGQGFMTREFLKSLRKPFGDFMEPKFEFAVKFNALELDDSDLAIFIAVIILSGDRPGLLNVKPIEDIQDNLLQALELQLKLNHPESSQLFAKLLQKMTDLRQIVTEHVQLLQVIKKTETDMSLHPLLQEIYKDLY
# PPARg SRC-3 ag: agonists of human PPARgamma SRC-3 coactivator recruitment. activation, % at 8 µM. 0.26% of 200,000 active. biochemical PPARgamma/SRC-3 coactivator recruitment assay; in the data active = activation above about 23%
# SRC3 TRFRET art: counter-screen for PPARgamma SRC-3 recruitment agonists: TR-FRET artefact; PPARgamma/SRC-3 format; hits give high values; TR-FRET ratio at 8 µM; 0.39% of 99,000 active; AID 1048; in the data active = TR-FRET ratio above about 2000
# PPARg SRC-2 ag: promotes SRC-2 coactivator recruitment by human PPARgamma; P37231; PPARgamma LBD-SRC-2 recruitment, biochemical; activation, % at 8 µM; 0.34% of 200,000 active; AID 1032
# SRC2 TRFRET art: flags TR-FRET format artefacts in PPARgamma SRC-2 recruitment agonist screen; TR-FRET ratio at 8 µM; TR-FRET artefact counter-screen; hits give high values; AID 1049; 0.4% of 200,000 active; in the data active = TR-FRET ratio above about 2000
# SRC1 TRFRET art: TR-FRET artefact, counter-screen to PPARgamma/SRC-1 agonist assay. TR-FRET detection artefact counter-screen, emission ratio; hits give high values. TR-FRET ratio at 8 µM. 0.34% of 99,000 active; in the data active = TR-FRET ratio above about 2300
# PPARg SRC2 ag: confirmation of agonists of SRC-2 recruitment by human PPARgamma. biochemical SRC-2 recruitment by PPARgamma. activation, % at 8 µM. AID 1297. 52% of 790 active. shares compounds with PPARg SRC-3 ag
# PPARg SRC1 ag: human PPARgamma SRC-1 recruitment agonism, confirmation. shares compounds with PPARg SRC-3 ag. PPARgamma–SRC-1 coactivator recruitment biochemical assay. activation, % at 8 µM. 43% of 790 active. AID 1300; in the data active = activation above about 20%
# PPARg SRC3 conf: confirmation of agonists of SRC-3 recruitment by human PPARgamma; shares compounds with PPARg SRC-3 ag; 29% of 790 active; biochemical PPARgamma-SRC-3 coactivator recruitment, agonist mode; activation, % at 8 µM; in the data active = activation above about 24%
# A number is an active result; n = inactive; x = no result given. A selection: hits, their analogues and other compounds. The true share with any hit is near 0.9%. Cut-off read from the data, not from the text of the source, unless noted: active = activation above about 22%; inactive = the rest.
SMILES,PPARg SRC-1 ag,PPARg SRC-3 ag,SRC3 TRFRET art,PPARg SRC-2 ag,SRC2 TRFRET art,SRC1 TRFRET art,PPARg SRC2 ag,PPARg SRC1 ag,PPARg SRC3 conf
COc1ccccc1NC(=O)c1ccc(NC(=O)CN2C(=O)CN(C)C2=O)cc1,n,n,n,n,n,n,x,x,x
CSc1nsc(/C=C/Nc2ccc(F)cc2F)c1C#N,n,n,n,n,n,n,x,x,x
C/C(=N\NC(=O)c1nn(C)c(C)c1Br)c1ccc(NC(=O)c2ccccc2F)cc1,n,n,n,n,n,n,x,x,x
COc1ccc2c(c1)oc(=O)c1ccccc12,n,n,n,n,n,n,x,x,x
Cc1cc(=O)[nH]c2c1c(C)nn2C1CCCCC1,n,n,x,n,n,x,x,x,x
COc1ccc(CCNc2ccc(N3C(=O)CC(C)C3=O)cc2[N+](=O)[O-])cc1OC (stereo not drawn),n,n,n,n,n,n,x,x,x
COCCCNc1nc(SCc2ccccc2)nc2sc3c(c12)CCC3,n,n,x,n,n,x,x,x,x
Cc1ccc(C)c(CN2C(=O)C3CCCN3c3ccc(C#N)cc32)c1 (stereo not drawn),n,n,x,n,n,x,x,x,x
Cc1cc(-c2sccc2Br)nc(-n2cccc2)n1,22,n,2170,n,n,n,n,n,n
CCCCNC(=O)COC(=O)c1ccc(F)cc1Cl,n,n,n,n,n,n,x,x,x
Cc1cc2c(N=O)c(NO)ccc2[nH]1,n,30,x,n,n,x,n,n,n
CC12CCC(C(=O)N3CCC(Cc4ccccc4)CC3)(C(=O)C1=O)C2(C)C (stereo not drawn),n,n,n,n,n,n,x,x,x
COc1cc(OC)c(-c2c3cc(O)c(=O)cc-3oc3cc(O)c(O)cc23)cc1OC,n,n,n,n,n,n,x,x,x
CCOC(=O)C1C(=O)C=C(c2ccc([N+](=O)[O-])cc2)CC1c1ccccc1 (stereo not drawn),n,n,x,n,n,x,x,x,x
O=C(CSc1cn(Cc2ccccc2)c2ccccc12)NCc1ccc(F)cc1,n,n,n,n,n,n,x,x,x
Cc1cc(C)c(C#N)c(N)n1,n,n,n,n,n,n,x,x,x
CCn1c(SCC(=O)OC2CCCCC2)nnc1-c1ccncc1,n,n,x,29,2048,x,n,n,n
COc1ccc(NS(=O)(=O)c2cc(NC(=O)[C@@H](NC(=O)c3ccccc3)C(C)C)ccc2C)cc1,n,n,n,n,n,n,x,x,x
CC(=O)c1sc(NC(=O)CCCOc2ccc(Cl)cc2)nc1C,22,n,2343,27,2055,n,n,n,n
O=C(Cc1ccccc1)Nc1ccc2c(c1)CCC2,n,n,n,n,n,n,x,x,x
Cc1cc(Br)ccc1OCC(=O)NNC(=O)C(=O)Nc1ccccc1,n,n,n,n,n,n,x,x,x
COc1ccc(CC(=O)Nc2ccc(-c3nc4cc(C)ccc4o3)c(O)c2)cc1OC,43,n,x,n,n,x,41,28,25
Fc1ccc(Br)cc1C1C=C(c2ccc(Br)s2)Nc2ncnn21 (stereo not drawn),46.3,31.9,3060,51.1,2711,3232,53.8,35.2,38.7
CCOC(=O)c1ccc2c(c1)[nH]c(=S)n2CC,23,n,2330,28,n,2451,50,37,30
CSc1oc(-c2ccccc2)nc1C(N)=O,n,30,x,n,n,x,27,n,n
SMILES,PPARg SRC-1 ag,PPARg SRC-3 ag,SRC3 TRFRET art,PPARg SRC-2 ag,SRC2 TRFRET art,SRC1 TRFRET art,PPARg SRC2 ag,PPARg SRC1 ag,PPARg SRC3 conf
COC(=O)c1ccc(Oc2nc(Nc3ccc(C)c(C)c3)nc(N(C)C)n2)cc1,n,n,x,n,n,x,x,x,x
CN(C)C=Nc1c(C(=O)c2ccccc2)sc2nccc(N(C)C)c12,n,n,n,n,n,n,x,x,x
CCCOc1ccc(C2C(C(=O)c3ccco3)=C(O)C(=O)N2CCCn2ccnc2)cc1 (stereo not drawn),19,n,x,n,n,x,n,n,n
COc1ccccc1N(Cc1ccccc1)S(=O)(=O)c1cc(C(=O)O)ccc1Cl,n,n,n,n,n,n,x,x,x
O=C(CCc1nnc(-c2ccsc2)o1)N1CCc2c(Cl)cccc2C1,n,n,n,n,n,n,x,x,x
CCN(CC)c1ccc(NC(=O)CSc2nnc(N)s2)cc1C,20,n,x,n,n,x,n,n,n
CCOC(=O)c1sc(C)c2c1NC(C)(c1cccs1)NC2=O (stereo not drawn),n,26,x,n,n,x,n,n,n
O=C(CCCCCn1c(=S)[nH]c2cc3c(cc2c1=O)OCO3)N1CCN(C(=O)c2ccco2)CC1,n,26,x,32,n,x,n,n,n
CN(C)c1ccc(C=Nc2ccc(N(C)C)cc2)cc1,69,104,x,95,2825,x,n,n,n
Cc1cc(-c2ccc(Br)s2)nc(-n2cccc2)n1,26,24,2617,25,2162,2540,42,29,26
O=C(CC(NC(=O)c1ccccc1)c1ccccc1)Nc1cccc2ccccc12 (stereo not drawn),n,n,n,n,n,n,x,x,x
Cc1cccc2c(SCC(=O)NCC3CCCO3)nc(-c3ccc(F)cc3)nc12 (stereo not drawn),n,n,x,n,n,x,x,x,x
CC(=O)OCC(=O)Nc1cc(S(=O)(=O)N2CCCCCC2)ccc1Cl,n,n,n,n,n,n,x,x,x
CCn1c(=O)cc(SCC(=O)Nc2ccc3c(c2)OCCO3)c2ccccc21,68.6,92.3,x,84.9,3434,x,65.0,45.7,43.4
CC(C)CC(=O)NC(=S)Nc1cccc2nsnc12,135.4,62.1,4035,86.8,3677,5013,136.6,104.9,81.0
Cc1cc(OC(C)C(N)=O)nc(-c2ccccc2)n1 (stereo not drawn),n,n,n,n,n,n,x,x,x
COc1ccc(NC(C)C(=O)N/N=C/c2ccccc2OCc2cccc(Br)c2)cc1 (stereo not drawn),22,37,n,n,n,n,n,24,n
Nc1ccc(Nc2nc(-c3ccncc3)cs2)cc1,n,33,x,n,n,x,n,n,n
Cc1ccccc1C1C2=C(Nc3[nH]n(-c4ccccc4)c(=O)c31)c1ccccc1C2=O (stereo not drawn),23,35,n,n,n,n,23,30,35
C/C(=N/NC(=O)c1ccc(C)nc1)c1ccc2c(c1)CCCC2,n,n,n,n,n,n,x,x,x
O=C1c2ccccc2-c2onc3ccc(NCc4ccco4)c1c23,32,n,2084,35,n,n,23,n,n
Cc1cc(C2C(C#N)=C(N)SC(N)=C2C#N)c(C)s1,n,n,x,25.2,n,x,n,n,n
Cc1sc(NC(=O)Cc2ccc3c(c2)OCO3)nc1-c1ccc2c(c1)CCN2C(=O)c1cccc(F)c1,n,n,n,n,n,n,x,x,x
